Test [1] can be described thus: small molecules captured by biotinylated probe aFSTL3 – biochemical, small-molecule microarray, fluorescence 635/667, stem cell growth factor project, primary screen (AID 1064).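 Also: measures binding of the biotinylated anti-FSTL3 antibody to printed compounds.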 Particulars: higher = more signal.
Test [2] is described as follows: binders from COS7 lysate, DM2A8 probe, primary screen, torsin A project, cell lysate, small-molecule microarray, fluorescence 635/667 (AID 1065). Particulars: higher = more signal, COS7 lysate expressing mutant human TOR1A.
Test [3] in a line: small molecules captured by biotinylated probe aFGF2 – biochemical, small-molecule microarray, fluorescence 635/667, stem cell growth factor project, primary screen (AID 1067).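 Also: measures binding of biotinylated aFGF2 protein to printed compounds on slides; z-score merges feature fluorescence and signal-to-noise across triplicate slides.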 Particulars: higher = more signal.
The nature of test [4]: small molecules captured by biotinylated probe aFGF10 – biochemical, small-molecule microarray, fluorescence 635/667, stem cell growth factor project, primary screen (AID 1071).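 Also: score merges 667 nm spot intensity and signal to noise from triplicate slides.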 Particulars: higher = more signal.
Test [5] deals with Neurogenic locus notch homolog protein 2 (Homo sapiens) (UniProt Q04721). The test is described as follows: small molecules binding Notch2 protein – biochemical, small-molecule microarray, 635 nm fluorescence, stem cell growth factors, primary screen (AID 1073). Particulars: higher = more signal.
Neurogenic locus notch homolog protein 2 (Homo sapiens), sequence (Q04721 whole entry, looked up, canonical isoform): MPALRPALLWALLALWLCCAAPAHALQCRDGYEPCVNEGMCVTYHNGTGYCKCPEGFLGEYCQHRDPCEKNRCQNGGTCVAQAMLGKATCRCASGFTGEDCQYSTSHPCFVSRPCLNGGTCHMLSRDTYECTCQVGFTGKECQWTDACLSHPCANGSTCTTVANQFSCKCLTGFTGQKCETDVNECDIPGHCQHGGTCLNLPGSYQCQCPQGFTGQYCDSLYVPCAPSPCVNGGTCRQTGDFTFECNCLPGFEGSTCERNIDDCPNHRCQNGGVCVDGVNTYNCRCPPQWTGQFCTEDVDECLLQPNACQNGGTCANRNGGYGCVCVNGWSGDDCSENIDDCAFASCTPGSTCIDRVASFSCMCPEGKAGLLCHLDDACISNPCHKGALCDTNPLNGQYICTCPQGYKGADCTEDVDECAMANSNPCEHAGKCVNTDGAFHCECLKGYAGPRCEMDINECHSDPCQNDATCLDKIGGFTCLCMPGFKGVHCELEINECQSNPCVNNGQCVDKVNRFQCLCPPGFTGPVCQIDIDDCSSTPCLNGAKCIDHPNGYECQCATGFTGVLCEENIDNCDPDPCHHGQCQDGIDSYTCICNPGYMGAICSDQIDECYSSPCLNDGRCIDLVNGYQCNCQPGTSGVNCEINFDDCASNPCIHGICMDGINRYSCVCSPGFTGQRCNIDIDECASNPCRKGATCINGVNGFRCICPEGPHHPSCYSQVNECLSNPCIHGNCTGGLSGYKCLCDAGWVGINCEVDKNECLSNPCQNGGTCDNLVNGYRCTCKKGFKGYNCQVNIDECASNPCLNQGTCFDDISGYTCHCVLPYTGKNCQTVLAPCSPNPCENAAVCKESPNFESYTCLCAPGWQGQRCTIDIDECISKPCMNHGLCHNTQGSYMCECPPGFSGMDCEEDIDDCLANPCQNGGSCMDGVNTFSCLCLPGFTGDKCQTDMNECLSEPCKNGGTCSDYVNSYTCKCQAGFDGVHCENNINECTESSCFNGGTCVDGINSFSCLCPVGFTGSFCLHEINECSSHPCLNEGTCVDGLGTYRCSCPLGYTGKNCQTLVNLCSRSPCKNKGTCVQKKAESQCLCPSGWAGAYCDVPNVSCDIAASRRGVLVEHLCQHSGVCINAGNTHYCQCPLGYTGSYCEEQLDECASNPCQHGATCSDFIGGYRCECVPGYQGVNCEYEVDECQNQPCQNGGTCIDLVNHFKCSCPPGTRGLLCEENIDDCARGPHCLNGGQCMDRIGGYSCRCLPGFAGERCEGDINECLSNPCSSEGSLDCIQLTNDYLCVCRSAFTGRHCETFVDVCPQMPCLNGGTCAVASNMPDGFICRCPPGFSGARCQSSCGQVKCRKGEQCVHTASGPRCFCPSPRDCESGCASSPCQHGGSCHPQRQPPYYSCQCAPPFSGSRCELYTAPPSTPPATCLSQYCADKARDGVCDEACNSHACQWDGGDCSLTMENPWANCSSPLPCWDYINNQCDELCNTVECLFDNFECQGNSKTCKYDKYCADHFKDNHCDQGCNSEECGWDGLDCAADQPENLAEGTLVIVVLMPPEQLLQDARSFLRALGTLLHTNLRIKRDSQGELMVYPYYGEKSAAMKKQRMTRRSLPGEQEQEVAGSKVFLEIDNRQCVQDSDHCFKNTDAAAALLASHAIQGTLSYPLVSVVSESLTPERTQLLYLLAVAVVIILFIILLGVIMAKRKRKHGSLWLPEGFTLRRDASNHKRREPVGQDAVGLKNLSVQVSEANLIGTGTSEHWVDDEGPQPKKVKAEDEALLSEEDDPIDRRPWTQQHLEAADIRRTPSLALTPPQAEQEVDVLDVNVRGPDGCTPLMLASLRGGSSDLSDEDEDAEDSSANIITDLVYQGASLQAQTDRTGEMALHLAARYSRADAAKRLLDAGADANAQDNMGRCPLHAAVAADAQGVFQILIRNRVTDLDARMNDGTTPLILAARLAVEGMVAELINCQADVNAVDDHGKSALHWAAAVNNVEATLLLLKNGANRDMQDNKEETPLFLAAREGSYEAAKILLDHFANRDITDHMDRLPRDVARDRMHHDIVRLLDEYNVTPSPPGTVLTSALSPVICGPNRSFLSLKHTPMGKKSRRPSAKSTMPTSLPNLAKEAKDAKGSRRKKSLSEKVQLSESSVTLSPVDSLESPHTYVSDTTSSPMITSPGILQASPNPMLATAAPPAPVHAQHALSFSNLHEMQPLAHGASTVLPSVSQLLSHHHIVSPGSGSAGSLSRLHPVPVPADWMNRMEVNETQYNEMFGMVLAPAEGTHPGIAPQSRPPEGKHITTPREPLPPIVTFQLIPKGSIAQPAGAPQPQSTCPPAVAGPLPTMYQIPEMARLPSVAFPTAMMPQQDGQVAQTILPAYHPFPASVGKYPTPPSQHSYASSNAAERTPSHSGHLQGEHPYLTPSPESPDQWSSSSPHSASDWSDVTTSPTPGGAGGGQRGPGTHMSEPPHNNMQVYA
The target in test [6] is Pro-neuregulin-1, membrane-bound isoform (Homo sapiens) (UniProt Q02297). The test is described as follows: small molecules binding neuregulin-1 protein – biochemical, small-molecule microarray, fluorescence 635/667, psychiatric disease protein project, primary screen (AID 1075).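 Also: score combines 667 nm spot fluorescence with signal to noise.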 Particulars: NRG1 binding, 635 nm fluorescence, higher = more signal.
Pro-neuregulin-1, membrane-bound isoform (Homo sapiens), sequence (Q02297 whole entry, looked up, the tested form may be a part, canonical isoform): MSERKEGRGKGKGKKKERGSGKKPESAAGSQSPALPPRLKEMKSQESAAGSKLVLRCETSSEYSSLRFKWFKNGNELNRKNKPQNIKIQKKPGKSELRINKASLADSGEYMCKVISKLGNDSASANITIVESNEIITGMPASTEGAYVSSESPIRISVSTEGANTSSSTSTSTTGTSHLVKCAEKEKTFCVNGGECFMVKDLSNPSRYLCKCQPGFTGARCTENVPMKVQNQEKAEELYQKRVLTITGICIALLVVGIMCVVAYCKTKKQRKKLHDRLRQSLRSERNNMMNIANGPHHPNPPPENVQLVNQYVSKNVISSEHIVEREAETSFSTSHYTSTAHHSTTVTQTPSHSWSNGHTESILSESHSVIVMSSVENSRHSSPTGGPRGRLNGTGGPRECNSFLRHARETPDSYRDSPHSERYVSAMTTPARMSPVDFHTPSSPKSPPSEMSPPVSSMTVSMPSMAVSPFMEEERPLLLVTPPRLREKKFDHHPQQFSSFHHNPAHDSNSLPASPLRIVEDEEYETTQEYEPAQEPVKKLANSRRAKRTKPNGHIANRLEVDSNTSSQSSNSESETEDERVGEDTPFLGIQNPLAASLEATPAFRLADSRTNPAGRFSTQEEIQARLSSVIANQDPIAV
Test [7] concerns Neuregulin-1 EGF-like domain. The test is described as follows: small molecules binding NRG1 EGF domain – biochemical, small-molecule microarray, 635 nm fluorescence, primary screen (AID 1081).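 Also: binding of the protein to compounds printed on small-molecule microarray slides.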 The conditions noted are these: higher = more signal.
Test [8] can be described thus: FRG1 expression reporter modulators in myotubes – cell-based, C2C12 myotubes, firefly/Renilla luciferase, luminescence, FRG1 inhibition for FSHD, primary screen (AID 1084). Particulars: FRG1 promoter luciferase, higher = more signal, called active from +8 up or from −8 down.
Test [9] can be described thus: small molecules captured by biotinylated probe aFST – biochemical, small-molecule microarray, fluorescence 635/667, stem cell growth factor project, primary screen (AID 1086).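 Also: score merges 667 nm fluorescence with signal-to-noise of each printed compound spot.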 The conditions noted are these: higher = more signal.
A short description of test [10]: binders of probe aHhip on microarray, primary screen, stem cell growth factor project, biochemical, small-molecule microarray, fluorescence 635/667 (AID 1087).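 Also: score merges spot fluorescence at 667nm with spot signal to noise ratio.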 The conditions noted are these: higher = more signal.
Test [11] concerns PRMT1 (protein arginine N-methyltransferase 1). The test can be described thus: small molecules binding arginine methyltransferase PRMT1 – biochemical, small-molecule microarray, 635 nm fluorescence, primary screen (AID 1088).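 Also: binding of Prmt1 protein to compounds spotted on small-molecule microarray slides.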 The conditions noted are these: higher = more signal.
The nature of test [12]: growth effects on S. cerevisiae YJM789 – YJM789 clinical isolate, OD600, 24 h, basal, primary screen (AID 1089).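 Also: growth of clinical yeast isolate S. cerevisiae YJM 789 seeded 1000 cells per well; test concentration not given here.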 Particulars: higher = more signal, called active from +8 up or from −8 down.
The nature of test [13]: S. pombe growth modifiers, basal conditions – strain 972, OD600, 24 h, no modulator, primary screen (AID 1090).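 Also: basal condition with compound alone and no growth modifier present; test concentration not given here.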 Particulars: S. pombe 972 growth, higher = more signal, called active from +8 up or from −8 down.
A short description of test [14]: budding yeast growth modifiers under rapamycin – strain BY4716, OD600, 96 h, primary screen (AID 1091). Also: test concentration not given here. Particulars: S. cerevisiae BY4716 + rapamycin, higher = more signal, called active from +8 up or from −8 down.
Test [15] has as its target Torsin-1A-interacting protein 2 (Homo sapiens) (UniProt Q8NFQ8). The test is described as follows: small molecules binding lysate-expressed LULL1 – cell lysate, human LULL1 lysate, 635/667 nm fluorescence, primary screen (AID 1092).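 Also: score merges per-feature 667 nm fluorescence with signal-to-noise.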 The conditions noted are these: small-molecule microarray, hLULL1 lysate binding, 635 nm fluorescence; higher = more signal.
A short description of test [16]: optical density change of DRC41 E. coli – strain DRC41, OD650, 24 h, E. coli filamentation project, primary screen (AID 1093).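 Also: MC1000 strain lacking acrAB efflux and sulA so SOS filamentation is blocked; test concentration not given here.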 The conditions noted are these: E. coli DRC41 growth, higher = more signal, called active from +8 up or from −8 down.
Test [17] can be described thus: probe aLefty2 binding to arrayed compounds – biochemical, biotinylated probe, 635/667 nm fluorescence, primary screen (AID 1094).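 Also: score merges spot fluorescence near 667 nm with spot signal-to-noise ratio.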 Particulars: small-molecule microarray, higher = more signal.
Test [18] deals with Noggin (protein binding on small-molecule microarray). The test can be described thus: small molecules binding Noggin protein – biochemical, 635/667 nm fluorescence, primary screen (AID 1095).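 Also: score merges 667 nm feature fluorescence with signal to noise over triplicate slides.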 Particulars: 635 nm fluorescence, higher = more signal.
Test [19] deals with Neurogenic locus notch homolog protein 3 (Homo sapiens) (UniProt Q9UM47). The test can be described thus: small molecules binding NOTCH3 protein – biochemical, 635/667 nm fluorescence, primary screen (AID 1096). Particulars: small-molecule microarray, 635 nm fluorescence, higher = more signal.
A short description of test [20]: probe aEGFR binding to arrayed compounds – biochemical, biotinylated probe, 635/667 nm fluorescence, primary screen (AID 1097).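 Also: probe is a biotinylated anti-EGFR antibody binding compounds printed on slides; score combines fluorescence near 667 nm and signal to noise of each spot.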 The conditions noted are these: small-molecule microarray, higher = more signal.

The source made the active and inactive calls.

Torsin-1A-interacting protein 2 (Homo sapiens), sequence (Q8NFQ8 whole entry, looked up): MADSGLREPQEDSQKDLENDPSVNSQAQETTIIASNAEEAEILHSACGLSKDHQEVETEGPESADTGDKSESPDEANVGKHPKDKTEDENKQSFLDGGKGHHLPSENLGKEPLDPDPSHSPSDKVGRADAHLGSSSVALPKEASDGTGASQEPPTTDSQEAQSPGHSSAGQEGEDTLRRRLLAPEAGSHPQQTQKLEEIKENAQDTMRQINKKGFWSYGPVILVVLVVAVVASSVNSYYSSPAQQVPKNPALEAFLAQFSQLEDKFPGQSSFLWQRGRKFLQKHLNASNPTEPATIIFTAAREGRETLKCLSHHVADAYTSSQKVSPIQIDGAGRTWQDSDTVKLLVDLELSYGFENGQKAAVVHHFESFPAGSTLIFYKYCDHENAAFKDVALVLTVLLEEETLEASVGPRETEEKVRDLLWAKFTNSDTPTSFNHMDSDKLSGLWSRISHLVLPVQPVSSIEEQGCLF

As to `Cc1ccc(C(C)CC(O)C2C=CC3C(=O)N(C)C(=O)C3N2Nc2ccccc2)o1` (stereo not given), the composite z-score is -0.138 in test [1]; 0.0897 in test [2]; 0.0876 in [3]; 0.75 in [4]; 1.44 in test [5]; 0.812 in test [6]. Besides, the composite z-score in test [7] was 1.09; in test [9], 1.44; in test [10] it was -0.0994; in test [11], 1.55; in test [15], 0.788; in [17] it was 0.0997. The composite z-score in test [18] is 0.555; in test [19], 1.07; in test [20] it was -0.0167. For the same molecule, the z-score in test [8] is 0.651 (inactive); in [12], 0.121 (inactive); in test [13], 0.388 (inactive); in test [14] it was 0.651 (inactive); in test [16], -1.47 (inactive).
`O=C(NC1CC1)[C@@H]1c2ccccc2C(=O)N(Cc2cc(C(F)(F)F)cc(C(F)(F)F)c2)[C@H]1c1ccc(CO)cc1`: the composite z-score in test [1] was -0.758; in [2], 0.332; in test [3] it was -0.223; in test [4], 0.0757; in test [5] it was -0.134; in [6] it was 1.4. Also, the composite z-score in test [7] was 1.36; in [9], -0.131; in test [10] it was -0.863; in [11], 1.43; in test [15], 2.92; in [17] it was -0.508. Further, the figures for the composite z-score in test [18], in test [19] and in [20] were 0.76, 0.491 and -0.399, respectively. Also, the z-score in test [8] is 0.102 (inactive); in [12], -0.523 (inactive); in test [13], -1.38 (inactive); in [14], -0.108 (inactive); in [16] it was -0.275 (inactive).
Take `Cc1ccc(S[C@]2(C(=O)NC3CC3)CC(=O)N(C(C)C)[C@@H]2c2ccc(CO)cc2I)cc1`: the composite z-score in test [1] was -0.113; in [2], 0.38; in [3] it was -0.0234; in [4] it was 0.0084; in [5], -0.372; in [6], 1.89. The composite z-score is 1.07 in test [7]; 0.933 in test [9]; -0.318 in [10]; 1.27 in test [11]; 2.83 in [15]; -0.0865 in [17]. For the same molecule, the composite z-score in test [18] is -0.294; in test [19], 0.624; in test [20] it was -0.196. Also, the z-score in test [8] was -0.0443 (inactive); in test [12], -0.812 (inactive); in test [13], -2.43 (inactive); in test [14], -0.2 (inactive); in test [16], -1.34 (inactive).
`CCCCCCc1nc(-c2ccc(-c3ccc(Cl)c(Cl)c3)o2)cc2c1[Si](C(C)C)(C(C)C)OC2`: the composite z-score in test [1] was 0.0736; in test [2], -0.207; in test [3] it was -0.162; in [4], -0.632; in test [5], -1.01; in [6] it was -0.14. For the same molecule, the composite z-score in test [7] is 0.262; in test [9] it was -0.634; in [10], -0.134; in test [11], -0.849; in test [15] it was 0.582; in test [17] it was -0.159. Further, the composite z-score is -0.561 in [18], -0.453 in test [19] and -0.257 in [20]. Further, the z-score in test [8] was 1.25 (inactive); in test [12], -0.625 (inactive); in test [13] it was -7.54 (inactive); in test [14], 3.66 (inactive); in [16], 0.66 (inactive).
As for `COc1ccccc1CN1C(=O)c2ccccc2[C@](Cc2ccccc2I)(C(=O)NCC(C)C)[C@@H]1c1ccc(CO)cc1`, the composite z-score is 1.21 in test [1]; 0.204 in test [2]; -0.0049 in test [3]; -0.452 in test [4]; -0.396 in test [5]; 1.2 in test [6]. Besides, the composite z-score in test [7] amounted to 1.15; in test [9], 0.0126; in [10], 0.142; in [11], 1.33; in [15] it was 2.11; in test [17] it was 0.103. The values for the composite z-score in test [18], in test [19] and in [20] were -0.371, 0.139 and -0.0721, respectively. Further, the z-score in test [8] is -2.55 (inactive); in test [12], -0.747 (inactive); in [13], -0.652 (inactive); in test [14] it was 0.0134 (inactive); in [16], 2.2 (inactive).
